Experimental data published in PubChem BioAssay (NCI).
This is part of a sample that, as a whole, favours compounds with a hit. Of some 79,000 tested, about 15% had one in any assay. Activity calls are given as the source filed them. No stated cut-off is given here; in the data, active means growth inhibition above about 70%; inactive means the rest.

Tests used:
[1] = NCI Yeast Anticancer Drug Screen. Data for the rad50 strain (AID 155);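 further: 0% = growth of vehicle-only cultures of the same strain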; conditions: S. cerevisiae rad50 strain growth inhibition; at 50.0 µM; hits give high values
How it was run: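 A DNA repair-deficient yeast mutant serves as the test organism; compound-induced growth inhibition is calculated against vehicle-treated cells.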

[2] = NCI Yeast Anticancer Drug Screen. Data for the mec2-1 strain (AID 157); conditions: S. cerevisiae mec2-1 strain, at 50.0 µM, hits give high values
How it was run: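 Compounds were applied to mec2-1 yeast cells. Their growth was then compared with that of vehicle-treated cultures to give growth inhibition.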

[3] = NCI Yeast Anticancer Drug Screen. Data for the sgs1 mgt1 strain (AID 161);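 further: 0% = growth of cultures given vehicle only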; conditions: S. cerevisiae sgs1 mgt1 strain, at 50.0 µM, hits give high values
How it was run: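 This yeast growth screen uses a strain with defined DNA-repair lesions; compound-treated growth is compared with vehicle-treated growth.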

[4] = NCI Yeast Anticancer Drug Screen. Data for the cln2 rad14 strain (AID 165);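 further: 0% = growth equal to vehicle treated cultures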; conditions: S. cerevisiae cln2 rad14 strain, at 50.0 µM, hits give high values
How it was run: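 Strain: cln2 rad14 yeast, altered in cell cycle control and DNA damage repair. Read-out: growth inhibition vs vehicle.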

[5] = NCI Yeast Anticancer Drug Screen. Data for the bub3 strain (AID 167); conditions: S. cerevisiae bub3 mutant strain, at 50.0 µM, hits give high values
How it was run: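 Inhibition values come from growth of compound-treated mutant yeast normalised to vehicle-treated controls.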

[6] = NCI Yeast Anticancer Drug Screen. Data for the mlh1 rad18 strain (AID 175); conditions: S. cerevisiae mlh1 rad18 strain growth inhibition; at 50.0 µM; hits give high values
How it was run: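 A repair-deficient yeast strain is exposed to test compound, and growth is scored relative to vehicle-treated controls.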

Measured: growth inhibition

CCCCOc1n[nH]c(=O)c2ccccc12
inactive: [1] -2.4% | [2] -13% | [3] -3.65% | [4] -25.4% | [5] -7.9% | [6] 8.6%

Cc1cc(Cl)c(=O)n(-c2ccccc2)n1
inactive: [1] 3.65% | [2] -9.7% | [3] -9.95% | [4] -27.8% | [5] 4.75% | [6] -16.1%

ClC/C=C/COC1CCCCO1 (stereo unspecified)
inactive: [1] 6.8% | [2] -8.55% | [3] -8.5% | [4] -13.8% | [5] -7.6% | [6] -8.9%

Fc1ccc(-c2ccc(Br)cc2)cc1
inactive: [1] 3.95% | [2] 3.4% | [3] 2.05% | [4] -44% | [5] 17% | [6] -3.65%

CC(C)NCC(O)COc1c2ccccc2nc2ccccc12 (stereo unspecified)
inactive: [1] -8.65% | [2] -21.8% | [3] -24.2% | [4] -1.65% | [5] -20.1% | [6] 12.9%

O=C(O)C(Nc1ccc(Cc2ccc(NC(C(=O)O)c3ccccc3)cc2)cc1)c1ccccc1 (stereo unspecified)
active: [1] 94% | [2] 86% | [3] 92% | [6] 90%
inactive: [4] -4.5% | [5] 37.7%

CCCCSCCC(=O)O
inactive: [1] 18.4% | [2] -3.05% | [3] -22.2% | [4] 3.95% | [5] 5.95% | [6] 5.85%

CCC[C@@H]1CCCC[C@H]1C
inactive: [1] 0.55% | [2] -1.95% | [3] -5.3% | [4] -2.2% | [5] -14.2% | [6] 0.5%

COC(=O)c1cc2ccccc2cc1Nc1ccc2ccccc2c1
inactive: [1] 2.25% | [2] 4.7% | [3] 5.25% | [4] -10.3% | [5] -0.7% | [6] 7.3%

CC(C)(C)C1=NC(S)NC(CCC(=O)Nc2ccccc2[N+](=O)[O-])=C1 (stereo unspecified)
inactive: [1] 0.4% | [2] -8.85% | [3] -0.4% | [4] 14.2% | [5] 8.05% | [6] -7.4%

[N-]=[N+]=NS(=O)(=O)CCc1ccc(Cl)cc1
inactive: [1] 4.55% | [2] -3.95% | [3] -12.4% | [4] -55% | [5] -17.9% | [6] 4.85%

CCOC(=O)[C@]1(Br)CC[C@]1(Br)C(=O)OCC
inactive: [1] 16.2% | [2] -12.7% | [3] -4.95% | [4] 10% | [5] -29.1% | [6] -62.8%

C[C@@H]1CC[C@@]2(C)C(C(=O)O)=CCCC2[C@@]1(C)CC(=O)c1ccoc1 (stereo partly specified)
inactive: [1] -11.9% | [2] -8.55% | [3] -36.1% | [4] -17.1% | [5] -42.5% | [6] -35.2%

CC1(C)N=C(N)NC(Nc2ccc(Cl)cc2)=N1
inactive: [1] 9.6% | [2] 9.05% | [3] 10.8% | [4] -20.8% | [5] 14.6% | [6] 33.6%

O=C(c1ccccc1)N1OC2C=CC1CC2 (stereo unspecified)
inactive: [1] 4.6% | [2] 4.6% | [3] 5.1% | [4] -34.2% | [5] -2.1% | [6] -1.8%

Oc1ccccc1CN=Cc1ccccc1
inactive: [1] 7.45% | [2] 4.1% | [3] -4.25% | [4] -0.5% | [5] -27.2% | [6] 4.85%

Nc1cccc(CC(=O)c2ccccc2)n1
inactive: [1] -4.3% | [2] -11% | [3] -7.9% | [4] -8.55% | [5] -3.05% | [6] -13.1%

Cn1ncc(C(=O)O)c1[N+](=O)[O-]
inactive: [1] 6.85% | [2] -14.5% | [3] 8.35% | [4] -37.6% | [5] -6.2% | [6] 5.25%

Nc1nnnn1-c1cccc(Cl)c1
inactive: [1] 7.5% | [2] 0.35% | [3] 1.6% | [4] -18.8% | [5] -2.4% | [6] 10.6%

CCOC(=O)N1Cc2cc3ccc(OC)cc3nc2C1
inactive: [1] 6% | [2] -4.15% | [3] -21.1% | [4] -10% | [5] -24.4% | [6] 3.9%

CCCCCCCCCCCCCCCCCC(=O)OC(C(O)C=O)C(O)C(O)CO (stereo unspecified)
inactive: [1] 12.6% | [2] 16.3% | [3] 22.2% | [4] 23.9% | [5] -5.55% | [6] 45.8%

CCCOC(=O)C(OC(=O)c1ccccc1)C(OC(=O)c1ccccc1)C(=O)OCCC (stereo unspecified)
inactive: [1] -0.65% | [2] 0.1% | [3] -8% | [4] -10.9% | [5] 5.05% | [6] -3.7%

C[N+]1(CCC[N+]2(C)CCC3(CCCCC3)CC2)CCOCC1
inactive: [1] 18.6% | [2] -0.05% | [3] 11.2% | [4] -4.8% | [5] -1.55% | [6] 16.8%

NC(CSCC(=O)O)C(=O)O (stereo unspecified)
inactive: [1] -19.8% | [2] -3.85% | [3] 1.15% | [4] -20.6% | [5] 16.1% | [6] -5.9%

CN(C)C(=O)c1ccc[n+](CC(=O)Nc2ccccc2)c1
inactive: [1] 0.7% | [2] -3.85% | [3] 13.1% | [4] -1.25% | [5] 4.05% | [6] -4.4%

Cc1ccc(NC(=O)NCCCN2CCOCC2)cc1NC(=O)NCCCN1CCOCC1
inactive: [1] -11.8% | [2] -22.6% | [3] 3.85% | [4] 17.2% | [5] 8.3% | [6] 7.05%

CCCCNc1ccc2c(c1)Cc1ccccc1-2
inactive: [1] 18.9% | [2] -4.1% | [3] 15.8% | [4] 3.25% | [5] -18.8% | [6] -8.35%

CCCCCC/C(CC(=O)CCC(=O)NCCc1ccccc1)=N\Nc1ccc([N+](=O)[O-])cc1[N+](=O)[O-]
inactive: [1] -0.2% | [2] 14.9% | [3] -35.5% | [4] 34.2% | [5] 11.9% | [6] -1.7%

CC1(C)C[C@@H]2C1CCC1(C)CC2(O)CC[C@H]1O (stereo partly specified)
inactive: [1] -23.6% | [2] -35% | [3] -24.8% | [4] 14.4% | [5] 2.3% | [6] -17.9%

O/N=C1/CCCCc2ccccc21
inactive: [1] -13.4% | [2] 0.95% | [3] -21.2% | [4] -29.7% | [5] -14.4% | [6] -15.2%

C=CC[Si](CC=C)(CC=C)OCC
inactive: [1] 22.5% | [2] -17.6% | [3] 4.05% | [4] 7% | [5] -6% | [6] 17.4%

COCC/C=C\CN(C(C)C)C(C)C
inactive: [1] -9.5% | [2] -13.3% | [3] -0.4% | [4] 5.45% | [5] 3.5% | [6] 1.05%

O=C(NNc1ccccc1)C1C2CC3OC(=O)C1C3C2 (stereo unspecified)
inactive: [1] 54% | [4] 52.4% | [6] 68.5%
active: [2] 82.1% | [3] 77.6% | [5] 79.8%

CCOC(=O)c1ccc(Nc2nc3ccccc3nc2C(=O)OCC)cc1
inactive: [1] -31.8% | [2] -39.1% | [3] -4.95% | [4] -3.7% | [5] 18.4% | [6] -26.9%

O=C(NCc1ccccc1)c1cc(Cl)ccc1O
inactive: [1] -20.3% | [2] -7.1% | [3] -7.65% | [4] -37.4% | [5] 0.95% | [6] 5.35%

CCCC(C)C(=O)OC1CCCCC1C (stereo unspecified)
inactive: [1] -0.95% | [2] 4.25% | [3] -7.85% | [4] -45.6% | [5] 8.1% | [6] 0.6%

CCOC(=O)CNC1C(NC(C)=O)C(OC)OC2COC(c3ccccc3)OC21 (stereo unspecified)
inactive: [1] -7.7% | [2] 6.6% | [3] 6.7% | [4] -12.3% | [5] -0.75% | [6] -2.4%

O=C1C2=C(Nc3ccccc3N2)OC1c1ccc2c(c1)OCO2 (stereo unspecified)
inactive: [1] 4.15% | [2] -9.95% | [3] -20.1% | [4] -7.9% | [5] -29.4% | [6] -0.1%

CC(=O)NC(c1ccccc1)c1c(O)ccc2ccccc12 (stereo unspecified)
inactive: [1] 26.6% | [2] -2.8% | [3] 10.8% | [4] -33.2% | [5] -2.5% | [6] -5.25%

O=C(O)CCC(NC(=O)c1ccc(Nc2nc3ccccc3nc2C(=O)O)cc1)C(=O)O (stereo unspecified)
inactive: [1] -2% | [2] -11.2% | [3] -6.15% | [4] 3% | [5] 0% | [6] 0.65%

COc1ccc2c(c1)c1c3c(ccc4ncn2c43)N(CCO)CCN=1
inactive: [1] -19.6% | [2] -52% | [3] -25.9% | [4] -23.5% | [5] -12% | [6] 1.6%
